Measurements published in the supplement of paper PMC10681739.

The sequences below were run against T1, ETS1 (UniProt P14921) (assay: ETS1 binding intensity (PBM fluorescence), ETS1 alone (arbitrary fluorescence units); higher = stronger binding). Conditions: ETS1 concentration 1 nM; RUNX1 concentration 0 nM.
T1 sequence: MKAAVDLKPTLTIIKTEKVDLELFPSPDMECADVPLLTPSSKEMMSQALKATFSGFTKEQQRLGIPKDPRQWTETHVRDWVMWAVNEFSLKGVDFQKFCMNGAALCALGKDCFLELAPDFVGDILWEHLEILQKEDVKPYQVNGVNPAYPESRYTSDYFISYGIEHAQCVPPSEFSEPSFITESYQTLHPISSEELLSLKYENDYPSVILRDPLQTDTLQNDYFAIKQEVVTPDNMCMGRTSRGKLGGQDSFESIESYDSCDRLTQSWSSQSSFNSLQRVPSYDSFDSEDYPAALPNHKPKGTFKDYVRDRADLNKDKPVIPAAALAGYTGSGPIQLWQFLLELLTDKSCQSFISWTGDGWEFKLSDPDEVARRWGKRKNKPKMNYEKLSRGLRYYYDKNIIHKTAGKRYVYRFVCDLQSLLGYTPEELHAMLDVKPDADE

| Sequence | ETS1 binding intensity |
| --- | --- |
| TCCGGAAGTGGCACTGATGGGCGCCTGCGGCGGGGG | 2720 |
| GGTGTGTTCTGGGGAGGAAGTGGGTTTTCAGGTTGT | 3820 |
| GACTTTTACGGAAATAGCAGTCCAAAACCGCGTCTA | 691 |
| CATTTCAGTCCAGGATGTGGGTGCACACACCGCTTC | 1610 |
| CAGTGAACAGTTTCCTGTTCCTGTGGTTTTGACTTT | 1230 |
| ATAGACTCAGGAAGTGATTGTGGTAAGATTCTATAT | 1460 |
| AGTCCTGCCCACTTCCTGCCGCAAGAGAAATCCACT | 1930 |
| TGCGCCGCTTCCGCTGCCCGAGGAAGAGCCGCAGTC | 1090 |
| AGCCACGGACTTCCGCCTACAGGTCGCCGCAGGTCC | 701 |
| AGATTAGATGCAGGATGTGGTATACAAAGGCACGTT | 2530 |
| AGTCAGCAGAGAGGAAGTGGTTAGTCCTGCCTTGAA | 2240 |
| TCCCACTGCGACGGAAGCACAGCGGTTAAGATTGCA | 821 |
